Test results from PubChem BioAssay AID1159580 (chemical genetic matrix, 2015).
In all, about 5,500 compounds went through this assay and about 2,000 (36%) were called active. Another 18% or so got no clear call; they are omitted. Cut-off read from the data, not from the text of the source: active = normalized growth mostly below about 0.91 (no sharp cut-off); inconclusive = no clear call, values can overlap the other calls; inactive = mostly above about 0.92. Some of the results follow.

Assay: chemical genetic growth profiling, strain panel (AID 1159580);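 note: tested at 20 µM; growth read once vehicle control cultures reached saturation at 30 °C; 1 = growth at the plate median or of vehicle wells; lower values mean less growth of the strain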
Details: growth OD
[1] = S. cerevisiae deletion strains, locus YAL013W, strain DEP1, stronger effect = lower value
[2] = S. cerevisiae deletion strains, locus YBR229C, strain ROT2, stronger effect = lower value
[3] = S. cerevisiae deletion strains, locus YDL101C, strain DUN1, stronger effect = lower value
[4] = S. cerevisiae deletion strains, locus YDR150W, strain NUM1, stronger effect = lower value
[5] = S. cerevisiae deletion strains, locus YEL061C, strain CIN8, stronger effect = lower value
[6] = S. cerevisiae deletion strains, locus YGR078C, strain PAC10, stronger effect = lower value
[7] = S. cerevisiae deletion strains, locus YHR030C, strain SLT2, stronger effect = lower value
[8] = S. cerevisiae deletion strains, locus YHR087W, strain rtc3, stronger effect = lower value
[9] = S. cerevisiae deletion strains, locus YJR043C, strain POL32, stronger effect = lower value
[10] = S. cerevisiae deletion strains, locus YJR075W, strain HOC1, stronger effect = lower value
[11] = S. cerevisiae deletion strains, locus YLR039C, strain RIC1, stronger effect = lower value
[12] = S. cerevisiae deletion strains, locus YLR058C, strain SHM2 (second series), stronger effect = lower value
[13] = S. cerevisiae deletion strains, locus YLR085C, strain ARP6, stronger effect = lower value
[14] = S. cerevisiae deletion strains, locus YLR262C, strain YPT6, stronger effect = lower value
[15] = S. cerevisiae deletion strains, locus YML094W, strain GIM5, stronger effect = lower value
[16] = S. cerevisiae deletion strains, locus YMR219W, strain ESC1, stronger effect = lower value
[17] = S. cerevisiae deletion strains, locus YMR263W, strain SAP30, stronger effect = lower value
[18] = S. cerevisiae deletion strains, locus YNL153C, strain GIM3, stronger effect = lower value
[19] = S. cerevisiae deletion strains, locus YNL298W, strain CLA4 (second series), stronger effect = lower value
[20] = S. cerevisiae deletion strains, locus YNL322C, strain KRE1, stronger effect = lower value
[21] = S. cerevisiae deletion strains, locus YNR030W, strain Alg12, stronger effect = lower value
[22] = S. cerevisiae deletion strains, locus YOL006C, strain TOP1, stronger effect = lower value
[23] = S. cerevisiae deletion strains, locus YPL055C, strain LGE1, stronger effect = lower value
[24] = S. cerevisiae deletion strains, locus YPL241C, strain CIN2, stronger effect = lower value
[25] = S. cerevisiae deletion strains, locus YPR135W, strain CTF4, stronger effect = lower value
[26] = S. cerevisiae strains, strain wild type, stronger effect = lower value

Measured: normalized growth

COC(=O)COc1ccc(C(C)=O)cc1
inactive: [1] 1.01 | [2] 0.988 | [3] 0.96 | [4] 0.977 | [5] 1.01 | [6] 1 | S. cerevisiae deletion strains, locus YGR229C, strain SMI1, stronger effect = lower value 0.992 | [7] 1.02 | [8] 1 | [9] 1.01 | [10] 0.984 | [11] 0.974 | [12] 1 | [13] 1.01 | [14] 0.975 | [15] 0.952 | [16] 1.01 | [17] 1 | [18] 1 | [19] 0.977 | [20] 0.991 | [21] 0.98 | [22] 0.999 | [23] 0.992 | [24] 1.07 | [25] 0.935 | [26] 0.99

Clc1ccc(OCCOc2ccc(Cl)cc2)cc1
inactive: [1] 1.01 | [2] 0.99 | [3] 1.04 | S. cerevisiae deletion strains, locus YDL134C, strain PPH21, stronger effect = lower value 0.996 | [4] 1.01 | [5] 0.99 | [6] 1.02 | [7] 0.978 | [8] 0.965 | S. cerevisiae deletion strains, locus YJL187C, strain SWE1, stronger effect = lower value 1.02 | [9] 1.04 | [10] 0.998 | [11] 1.01 | [12] 1.01 | [13] 1.01 | [14] 0.95 | [15] 0.971 | [16] 1.02 | [17] 1.01 | S. cerevisiae deletion strains, locus YNL128W, strain TEP1, stronger effect = lower value 1.01 | [18] 1 | [19] 0.989 | [20] 0.998 | [21] 0.983 | [22] 0.937 | [23] 0.975 | [24] 0.986 | [25] 1.07 | [26] 1.01
